Results filed as inconclusive are left out. Activity calls are given as the source filed them. Unless noted, calls follow the shape of the dose curve; as a rule, active = well fitted curve in the direction sought with a large enough effect in the repeat runs; inconclusive = weak or mixed curves; inactive = no such curve, though single readings can be large; an effect the other way counts as inactive or inconclusive.
Key:
[1] = qHTS assay to identify small molecule agonists of the sonic hedgehog signaling (Shh) pathway - cell viability counter screen (AID 1259366); also: nearly all actives have a fitted effect of over 50% in size
Outline: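 In quantitative high-throughput format, 3T3 Gli1-Luc cells were exposed to compounds for 24hr and multiplexed for viability using CellTiter-Fluor, incubated 1hr at 37C before the fluorescence read.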

[2] = qHTS assay to identify small molecule antagonists of the sonic hedgehog signaling (Shh) pathway - cell viability counter screen (AID 1259367); also: nearly all actives have a fitted effect of over 55% in size
Outline: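 After a 4 hr settling period, 3T3 Gli1-Luc cells were treated with DMSO-dissolved chemicals and conditioned medium, kept 24 hr at 37C in 5% CO2, and assayed for viability by CellTiter-Fluor fluorescence following 1 hr reagent incubation.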

[3] = qHTS assay to identify small molecule agonists of the sonic hedgehog signaling (Shh) pathway (AID 1259368; calls by dose curve;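 also: NIH/3T3-derived 3T3Gli1-Luc cells carrying a stable Gli1-driven firefly luciferase reporter; series mostly up to about 92 µM; nearly all actives have a fitted effect of over 15% in size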)
Outline: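 Luminescent signal was taken as a measure of Gli1-controlled luciferase expression in stably transfected NIH/3T3-derived cells that had been treated for 24 hr with compounds delivered in DMSO.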

[4] = qHTS assay to identify small molecule antagonists of the sonic hedgehog signaling (Shh) pathway (AID 1259369; calls by dose curve; also: nearly all actives have a fitted effect of over 45% in size)
Outline: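 Screening used 3T3Gli1-Luc cells at 2,000 per well, compounds delivered in DMSO, and conditioned medium as agonist stimulus; plates incubated 24hr at 37 C and 5% CO2 before a 30min luciferase step.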

[5] = biological target: Estrogen receptor beta (Homo sapiens) (UniProt Q92731); experiment: qHTS assay to identify small molecule agonists of the estrogen receptor beta (ER-beta) signaling pathway (AID 1259377; active = well fitted activation curve with a large enough effect in the signal ratio in the repeat runs, not every such curve was filed as active; the % refers to the signal ratio)
Outline: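 Reporter cells (HEK293T, ER-beta-UAS-bla) receive compounds or DMSO after a 6 hr pre-incubation. They then incubate 16 hr at 37C/5% CO2, and fluorescence from LiveBLAzer B/G substrate is measured after 2 hours at room temperature.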

[6] = biological target: Estrogen receptor beta (Homo sapiens) (UniProt Q92731); experiment: qHTS assay to identify small molecule antagonists of the estrogen receptor beta (ER-beta) signaling pathway (AID 1259378; active = well fitted inhibition curve with a large enough effect in the signal ratio in the repeat runs, not every such curve was filed as active; the % refers to the signal ratio)
Outline: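 ER-beta-UAS-bla HEK293T (GripTite) cells in 2% charcoal-stripped FBS medium were preincubated 6 hr at 37C, dosed with compound, then stimulated with 1 nM E2 (final) for 16 hr; beta-lactamase reporter read by B/G FRET fluorescence after 2 hr substrate loading.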

[7] = qHTS assay to identify small molecule agonists of the androgen receptor (AR) signaling pathway in the presence of an antagonist - cell viability counter screen (AID 1259379);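 also: MDA-kb2 human breast cancer cells carrying an MMTV luciferase reporter; series mostly up to about 92 µM; nearly all actives have a fitted effect of over 25% in size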
Outline: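 In MDA-kb2 cells (human breast carcinoma, MMTV-luciferase), compounds at 15 concentrations plus 3.0uM nilutamide; 16 hr, 37C, 0% CO2; CellTiter-Fluor fluorescence read for viability.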

[8] = qHTS assay to identify small molecule agonists of the estrogen receptor beta (ER-beta) signaling pathway - cell viability counter screen (AID 1259380); also: nearly all actives have a fitted effect of over 30% in size
Outline: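 Viability of ER-beta-UAS-bla HEK293T cells was determined by CellTiter-Glo luminescence following 16 hr treatment with test compounds at 37C.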

[9] = qHTS assay to identify small molecule antagonists of the estrogen receptor beta (ER-beta) signaling pathway - cell viability counter screen (AID 1259382); also: series mostly up to about 92 µM; nearly all actives have a fitted effect of over 55% in size
Outline: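 Tox21 10K library tested in qHTS format on ER-beta-bla HEK293T cells stimulated with 1nM E2; 16 hr treatment at 37C. Same-well CellTiter-Glo luminescence served as the cell viability measure.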

[10] = qHTS assay to identify small molecule agonists or antagonists of the thyroid stimulating hormone receptor (TSHR) signaling pathway - wild type cell line counter screen (AID 1259384; calls by dose curve)
Outline: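 Wild-type HEK293 cells were plated 18 h at 37 C/5% CO2, pin-dosed with compound plus Ro20-1724 medium, held 30 min at room temperature, then given cAMP-d2 and anti-cAMP-cryptate; fluorescence was read after 1 h. Fifteen concentrations, triplicate.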

[11] = biological target: Thyrotropin receptor (Homo sapiens) (UniProt P16473); experiment: qHTS assay to identify small molecule antagonists of the thyroid stimulating hormone receptor (TSHR) signaling pathway (AID 1259385; calls by dose curve; also: nearly all actives have a fitted effect of over 20% in size)
Outline: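 TSHR-HEK293 cells were plated and held 18 h at 37C/5% CO2, then given compound plus Ro20-1724 and stimulated with TSH at 1.5 ng/mL final. After 30 min at room temperature, cAMP was detected with cAMP-d2/anti-cAMP-cryptate (1 h) by fluorescence.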

[12] = qHTS assay to identify small molecule agonists of the estrogen receptor alpha (ER-alpha) signaling pathway in the presence of an antagonist - cell viability counter screen (AID 1259386);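 also: series mostly up to about 92 µM; cells exposed to compounds for 22 h at 37 °C before the viability read; nearly all actives have a fitted effect of over 30% in size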
Outline: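 Fluorescent CellTiter-Fluor viability signal from VM7Luc4E2 cells, with the reagent added during the final hour of a 22hr compound exposure at 37C in the presence of 10.0nM ICI-182,780.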

[13] = biological target: Progesterone receptor (Homo sapiens) (UniProt P06401); experiment: qHTS assay to identify small molecule antagonists of the progesterone receptor (PR) signaling pathway (AID 1346795; active = well fitted inhibition curve with a large enough effect in the signal ratio in the repeat runs, not every such curve was filed as active; the % refers to the signal ratio)
Outline: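 Stimulus R5020 at 1 nM final; cells HEK293T PR-UAS-bla; medium with 2% charcoal-stripped FBS; compound exposure 16 hr at 37C, 5% CO2; detection by FRET beta-lactamase substrate, 2 hr, room temperature.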

[14] = qHTS assay to identify small molecule antagonists of the progesterone receptor (PR) signaling pathway - cell viability counter screen (AID 1346798); also: series mostly up to about 92 µM; nearly all actives have a fitted effect of over 50% in size
Outline: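 In the same plates used for the beta-lactamase readout, cell viability of compound- and R5020-treated PR-UAS-bla HEK293T cells (16 hr, 37C) was assessed by CellTiter-Glo luminescence.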

[15] = qHTS assay to identify small molecule agonists of the progesterone receptor (PR) signaling pathway - cell viability counter screen (AID 1346799; calls by dose curve; also: nearly all actives have a fitted effect of over 45% in size)
Outline: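 Multiplexed viability read: CellTiter-Glo luminescence, 30 min RT, following LiveBLAzer FRET measurement on PR-UAS-bla HEK293T cells exposed to compounds 16 hr.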

[16] = qHTS assay to identify small molecule agonists of the TGF-beta/Smad signaling pathway - cell viability counter screen (AID 1346829); also: top concentration of the series differs between compounds; nearly all actives have a fitted effect of over 45% in size
Outline: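 Same-well cytotoxicity: CellTiter-Glo added after the 2 hr room-temperature beta-lactamase substrate step, luminescence measured 30 min later; cells had 5 hr of compound at 37 C.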

[17] = biological target: Progesterone receptor (Homo sapiens) (UniProt P06401); experiment: qHTS assay to identify small molecule agonists of the progesterone receptor (PR) signaling pathway (AID 1346784; calls by dose curve; also: nearly all actives have a fitted effect of over 30% in size)
Outline: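 Reporter assay, GripTite PR-UAS-bla HEK 293T cells: 16 hr exposure to DMSO-dissolved compounds at 37C, 5% CO2, in steroid-depleted (2% charcoal-stripped FBS) medium; beta-lactamase measured by FRET fluorescence.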

[18] = qHTS assay to identify small molecule antagonists of the TGF-beta/Smad signaling pathway - cell viability counter screen (AID 1346824); also: nearly all actives have a fitted effect of over 50% in size
Outline: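 SBE-bla HEK 293T cells were plated overnight at 37 C, then given compounds in DMSO plus TGF-beta1 (added as 0.25 ng/mL solution) for 5 hr. After the bla read, CellTiter-Glo was added to the same wells and luminescence read after 30 min at room temperature.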

[19] = biological target: Estrogen receptor (Homo sapiens) (UniProt P03372); experiment: qHTS assay to identify small molecule agonists of the estrogen receptor alpha (ER-alpha) signaling pathway in the presence of an antagonist (AID 1259383; calls by dose curve; also: top concentration of the series differs between compounds; nearly all actives have a fitted effect of over 15% in size)
Outline: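 In VM7Luc4E2 cells, 4,000 per well, compounds at 15 concentrations were co-incubated 22hr at 37C with 10.0nM final ICI-182,780. Luminescence from the stably transfected 4×ERE-luciferase reporter was recorded 30min after ONE-Glo addition.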

Measured: Potency

Chain of Thyrotropin receptor (Homo sapiens) (P16473 whole entry, looked up): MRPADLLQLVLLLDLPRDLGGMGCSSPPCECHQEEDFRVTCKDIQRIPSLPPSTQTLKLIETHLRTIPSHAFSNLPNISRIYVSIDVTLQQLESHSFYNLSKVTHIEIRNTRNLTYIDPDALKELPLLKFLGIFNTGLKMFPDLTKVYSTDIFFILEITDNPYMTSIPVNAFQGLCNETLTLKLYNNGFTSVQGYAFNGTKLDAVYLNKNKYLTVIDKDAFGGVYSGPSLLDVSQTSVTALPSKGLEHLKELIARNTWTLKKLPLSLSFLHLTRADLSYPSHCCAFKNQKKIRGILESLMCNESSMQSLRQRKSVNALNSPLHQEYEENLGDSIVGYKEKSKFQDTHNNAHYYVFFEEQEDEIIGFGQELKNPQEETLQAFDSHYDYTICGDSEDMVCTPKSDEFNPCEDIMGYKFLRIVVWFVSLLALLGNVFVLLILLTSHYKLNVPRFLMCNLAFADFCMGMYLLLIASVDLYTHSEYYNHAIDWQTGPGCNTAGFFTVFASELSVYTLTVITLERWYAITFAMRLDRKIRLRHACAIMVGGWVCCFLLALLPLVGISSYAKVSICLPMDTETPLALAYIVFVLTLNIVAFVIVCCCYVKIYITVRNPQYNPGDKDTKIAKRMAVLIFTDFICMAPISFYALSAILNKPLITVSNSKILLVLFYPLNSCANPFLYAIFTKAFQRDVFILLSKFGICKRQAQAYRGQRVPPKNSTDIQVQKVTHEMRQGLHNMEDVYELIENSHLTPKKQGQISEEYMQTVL
Chain of Progesterone receptor (Homo sapiens) (P06401 whole entry, looked up): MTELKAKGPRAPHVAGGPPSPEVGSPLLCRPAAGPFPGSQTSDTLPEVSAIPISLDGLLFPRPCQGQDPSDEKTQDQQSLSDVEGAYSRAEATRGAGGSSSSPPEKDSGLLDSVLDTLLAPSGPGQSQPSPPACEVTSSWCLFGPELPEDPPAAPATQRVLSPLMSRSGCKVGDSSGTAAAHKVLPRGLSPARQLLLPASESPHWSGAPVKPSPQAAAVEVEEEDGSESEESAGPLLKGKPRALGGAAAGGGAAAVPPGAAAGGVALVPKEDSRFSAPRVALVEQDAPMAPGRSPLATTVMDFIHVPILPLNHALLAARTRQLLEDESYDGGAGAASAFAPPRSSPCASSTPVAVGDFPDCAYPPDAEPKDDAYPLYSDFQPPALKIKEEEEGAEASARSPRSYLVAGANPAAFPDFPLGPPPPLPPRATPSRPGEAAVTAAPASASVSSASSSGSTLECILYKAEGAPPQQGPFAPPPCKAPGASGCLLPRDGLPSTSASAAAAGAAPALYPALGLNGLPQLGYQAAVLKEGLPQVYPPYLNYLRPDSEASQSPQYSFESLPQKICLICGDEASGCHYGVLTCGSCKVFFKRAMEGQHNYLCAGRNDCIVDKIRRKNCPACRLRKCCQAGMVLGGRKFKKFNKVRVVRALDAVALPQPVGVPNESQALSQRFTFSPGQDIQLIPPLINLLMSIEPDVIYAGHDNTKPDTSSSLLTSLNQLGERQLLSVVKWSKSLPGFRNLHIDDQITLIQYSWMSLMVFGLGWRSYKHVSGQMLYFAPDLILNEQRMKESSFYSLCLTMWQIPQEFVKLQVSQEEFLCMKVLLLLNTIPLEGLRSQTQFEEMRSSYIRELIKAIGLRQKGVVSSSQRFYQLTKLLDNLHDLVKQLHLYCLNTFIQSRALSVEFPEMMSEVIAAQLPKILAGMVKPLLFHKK
Chain of Estrogen receptor beta (Homo sapiens) (Q92731 whole entry, looked up): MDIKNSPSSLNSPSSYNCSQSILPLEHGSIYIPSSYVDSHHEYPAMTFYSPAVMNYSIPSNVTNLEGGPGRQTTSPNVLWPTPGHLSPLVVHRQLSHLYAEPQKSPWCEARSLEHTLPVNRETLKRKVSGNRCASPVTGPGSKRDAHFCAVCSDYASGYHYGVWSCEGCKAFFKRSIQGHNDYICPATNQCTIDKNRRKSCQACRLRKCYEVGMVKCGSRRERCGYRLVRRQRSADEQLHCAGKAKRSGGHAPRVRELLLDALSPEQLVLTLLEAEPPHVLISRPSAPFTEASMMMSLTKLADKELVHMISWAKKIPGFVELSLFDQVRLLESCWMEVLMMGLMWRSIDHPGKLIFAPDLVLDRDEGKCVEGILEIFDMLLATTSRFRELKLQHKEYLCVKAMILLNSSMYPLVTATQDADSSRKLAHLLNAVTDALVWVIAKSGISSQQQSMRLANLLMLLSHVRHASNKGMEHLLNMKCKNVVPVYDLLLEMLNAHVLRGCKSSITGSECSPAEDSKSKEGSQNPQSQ
Chain of Estrogen receptor (Homo sapiens) (P03372 whole entry, looked up): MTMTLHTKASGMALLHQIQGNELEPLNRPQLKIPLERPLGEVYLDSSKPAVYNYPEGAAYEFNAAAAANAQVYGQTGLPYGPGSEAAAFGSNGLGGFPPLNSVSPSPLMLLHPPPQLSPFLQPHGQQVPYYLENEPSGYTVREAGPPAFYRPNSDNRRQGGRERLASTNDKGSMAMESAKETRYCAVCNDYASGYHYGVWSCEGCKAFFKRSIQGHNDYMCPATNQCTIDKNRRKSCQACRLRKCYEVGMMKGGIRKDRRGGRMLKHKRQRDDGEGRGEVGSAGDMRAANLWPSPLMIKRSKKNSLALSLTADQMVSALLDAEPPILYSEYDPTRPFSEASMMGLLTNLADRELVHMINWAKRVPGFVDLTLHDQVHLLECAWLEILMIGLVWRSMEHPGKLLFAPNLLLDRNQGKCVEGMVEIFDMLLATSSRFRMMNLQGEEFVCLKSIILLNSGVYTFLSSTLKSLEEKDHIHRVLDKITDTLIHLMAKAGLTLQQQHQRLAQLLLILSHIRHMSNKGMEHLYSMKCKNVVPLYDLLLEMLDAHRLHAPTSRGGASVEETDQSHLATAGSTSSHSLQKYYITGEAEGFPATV

Cc1cc(N)no1
not listed: [17] | [18] | [19]
inactive: all other assays above

COc1cc(C(=O)NC2CCCNC2)cc(OC)c1OC (stereo unspecified)
not listed: [14] | [15] | [19]
inactive: all other assays above

O=S(=O)(O)CC(O)CCl (stereo unspecified)
not listed: [10] | [11] | [13] | [14] | [16]
inactive: all other assays above

CC(=O)c1ccc(O)c(C(N)=O)c1
not listed: [13] | [14] | [19]
inactive: all other assays above

CCCc1ncc(C(=O)O)s1
not listed: [10] | [11] | [19]
inactive: all other assays above

CCO/C=C1\N=C(c2ccccc2)OC1=O
not listed: [16] | [19]
inactive: all other assays above

O=C1CC2(CCCC2)CC(=O)N1CCNCC1COc2ccccc2O1 (stereo unspecified)
not listed: [15] | [16] | [19]
inactive: all other assays above

Reference: PubChem BioAssay (Tox21)
